TDP1 inh – TDP1 (human) enzyme inhibition; Q9NUW8; recombinant TDP1, AlphaScreen DNA substrate cleavage; Potency, µM (doses to about 130 µM), inactives show top-dose activity change, negative = inhibition, actives largely listed as inhibitors; 350,000 compounds, 0.28% hits; AID 485290; further: on the % scale 0 is the no-effect control and ±100 the full control effect; nearly all actives have a fitted effect of over 40% in size
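AlphaScreen read-out: signal falls as enzyme removes the 3' tyrosine-FITC from a 5'-biotinylated DNA oligo (15 nM, 5 min, RT). Enzyme was E. coli-made recombinant Tdp1 at 1 nM, exposed to compound for 15 min beforehand; beads 10 ug/ml, 10 min.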
Pol beta inh – DNA polymerase beta (human) inhibition. P06746. Pol beta primer extension/strand displacement, fluorescence kinetic. Potency, µM (titrated, usually from 114 µM), for the others: top-dose activity change, negative = inhibition, hits mostly inhibitors. 340,000 compounds, 1.3% hits. AID 485314; further: on the % scale 0 is the no-effect control and ±100 the full control effect
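Curves were derived by four-parameter Hill fits of normalized qHTS data. The kinetic fluorescent primer-extension read was taken at 0 and 10 min after 50 nM substrate, following a 15 min room-temperature preincubation of 10 nM enzyme with compounds.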
POLK inh – DNA polymerase kappa (human) inhibition; Potency, µM (doses to about 107 µM), for the others: top-dose activity, negative = inhibition, actives largely listed as inhibitors; purified Pol kappa, fluorescent DNA synthesis assay, 10 min; 400,000 compounds, 0.53% hits; Q9UBT6; further: on the % scale 0 is the no-effect control and ±100 the full control effect
Target sequence (Q9UBT6 whole entry, looked up): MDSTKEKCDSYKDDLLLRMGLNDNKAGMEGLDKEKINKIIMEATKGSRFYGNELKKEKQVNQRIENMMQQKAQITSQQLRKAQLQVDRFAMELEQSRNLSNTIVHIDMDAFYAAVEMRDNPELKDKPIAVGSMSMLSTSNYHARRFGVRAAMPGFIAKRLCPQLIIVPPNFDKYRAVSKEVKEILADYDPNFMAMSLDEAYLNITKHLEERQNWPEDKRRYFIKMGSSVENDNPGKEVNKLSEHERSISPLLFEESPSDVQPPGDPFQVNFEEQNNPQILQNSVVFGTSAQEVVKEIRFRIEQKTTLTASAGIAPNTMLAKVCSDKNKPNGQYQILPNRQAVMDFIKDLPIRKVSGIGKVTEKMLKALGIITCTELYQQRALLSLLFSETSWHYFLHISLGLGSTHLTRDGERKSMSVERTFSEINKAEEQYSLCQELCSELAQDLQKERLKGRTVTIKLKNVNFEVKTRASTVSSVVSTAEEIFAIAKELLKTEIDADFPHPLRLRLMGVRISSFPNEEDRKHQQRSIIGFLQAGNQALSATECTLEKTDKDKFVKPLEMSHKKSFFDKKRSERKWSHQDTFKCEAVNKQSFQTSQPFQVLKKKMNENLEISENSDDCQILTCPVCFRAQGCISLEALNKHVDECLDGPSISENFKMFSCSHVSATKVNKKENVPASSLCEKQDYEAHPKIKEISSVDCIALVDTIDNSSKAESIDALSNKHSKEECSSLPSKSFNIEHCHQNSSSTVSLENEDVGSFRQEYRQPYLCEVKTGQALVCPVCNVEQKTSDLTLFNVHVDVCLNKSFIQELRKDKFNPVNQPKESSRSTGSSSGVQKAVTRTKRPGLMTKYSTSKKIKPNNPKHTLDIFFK
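Enzyme at 10 nM met test compounds for 15 min at room temperature. Substrate addition (50 nM final) began the reaction, which was monitored by fluorescence at 0 and 10 min.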
Pol eta inh – DNA polymerase eta (human) inhibition | Potency, µM (highest dose often 114 µM), for inactives: at the top dose activity change, negative = inhibition, most hits filed as inhibitors | recombinant Pol eta, fluorescent DNA replication assay | 390,000 compounds, 1.2% hits; further: on the % scale 0 is the no-effect control and ±100 the full control effect
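Pol eta (10 nM) was preincubated with compounds for 15 min at room temperature, after which fluorescent replication substrate (50 nM final) was added to start the reaction. Fluorescence was read kinetically at 0 and 10 min.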
POLI inh – inhibitors of human DNA polymerase iota | Potency, µM (top dose mostly 115 µM), for the others: at the top dose activity, negative = inhibition, hits mostly inhibitors | Q9UNA4 | 390,000 compounds, 1% hits | Pol iota fluorescent replication assay, 10 min
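Pol iota at 10 nM preincubated 15 min with compounds at room temperature; reaction started with fluorescent substrate, 50 nM final. Fluorescence read kinetically at 0 and 10 min; buffer-only wells as negative control.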
* hit, by the source's call; ? = inconclusive; . = not tested or not shown; [ ] = another dose, or the depositor's remark. Compounds with a hit are over-represented: about 2.4% of the library has one in this group of screens. The call rests on the fitted dose curve; in most records, active means well fitted curve in the direction sought with a large enough effect; inconclusive means small, poorly fitted or top-dose-only effect, or another doubt; inactive means no such curve, though single readings can be large; an effect the other way counts as inactive or inconclusive. Potency means the concentration at half of the fitted maximal effect.

SMILES	TDP1 inh	Pol beta inh	POLK inh	Pol eta inh	POLI inh
COc1ccc(NC(=O)Cn2nnc(-c3nc(-c4ccncc4)no3)c2N)cc1OC	0.0%	79.4µM*	-5.9%	.	25.3%
Cc1ccc(OCc2nn3c(-c4n[nH]c5c4CCC5)nnc3s2)cc1	-4.0%	14.1µM*	.	.	.
COc1ccc(/C=N/NC(=O)c2nn(-c3ccccc3)c(=O)c3c(N)scc23)cc1	.	?	35.5µM*	-12.1%	12.6µM*
O=C1C(c2ccccc2)=[N+]([O-])c2ccccc21	10.9%	.	-24.7%	?	8.91µM*
CCN1C(=NCCCCO)N[C@@H](c2ccccc2)C(C(=O)OC)=C1C	.	46.3%	.	.	.
Cc1ccc(-c2cc(C(=O)Nc3nccs3)c3ccccc3n2)o1	-2.6%	25.1µM*	-5.8%	?	?
Cc1cc(N/N=C/c2ccc(N(C)C)cc2)c2ccccc2n1	.	-1.7%	-7.6%	?	3.0%
O=C(NCc1ccccn1)C1CCN(S(=O)(=O)c2cnc[nH]2)CC1	4.3%	3.3%	?	17.8µM*	?
CCc1ccc(NC(=O)CC2C(=O)N(c3ccc(Cl)cc3)C(=O)N2C2CCCC2)cc1 (centres undefined)	5.6%	-0.3%	?	-14.5%	89.1µM*
CCCCOC(=O)CSc1nnc(-c2ccccc2)o1	0.0%	?	-10.6%[60.1 µM]	-15.4%	35.2%
COc1ccc(Cl)cc1NC(=O)c1cc2c(=O)n3ccccc3nc2s1	-11.8%	7.08µM*	-7.4%	.	-24.9%
CCOc1ccc(/C=C2\SC(=S)N(N3C(=O)C4CC4C3=O)C2=O)cc1 (centres undefined)	6.9%	0.2%	-12.1%	-15.0%	23.8%
O=S1(=O)N=C(Oc2ccccc2C(F)(F)F)c2ccccc21	2.6%	.	.	.	.
O=C(COC(=O)c1ccc([N+](=O)[O-])o1)NCc1ccc(F)cc1	0.4%	.	-25.2%	89.1µM*	?
c1ccc(-c2[nH]ncc2-c2ccnc3ccccc23)nc1	14.1%	.	7.9%[60.1 µM]	.	.
CCOc1ccc(OCC)c(NC(=O)c2cc(-c3cccs3)nc3ccccc23)c1	8.8%	1.7%	?	-17.5%	89.1µM*
COc1ccc2nc(-c3ccccc3)cc(C(=O)OCC(=O)N3CCCCC3)c2c1	44.7µM*	.	-39.3%	?	?
N#CC1=C(N)SC(N)=C(C#N)C1c1ccoc1	.	7.08µM*	.	.	.
COC(=O)C(C(=O)OC)C1c2ccccc2C=C(C)N1C(=O)OC (centres undefined)	8.3%[12.3 µM]	.	.	.	.
N/C(=C\C(=O)c1cc(Cl)ccc1O)C(Cl)(Cl)Cl	8.2%	13.3%	0.0%	50.1µM*	?
COc1ccc(-n2c(=O)c3c4c(sc3n(CC(=O)Nc3cc(C)[nH]n3)c2=O)CCC4)c(OC)c1	-1.2%	-4.8%	0.1%	-2.3%	79.4µM*
CC1=NN(c2ccccc2C)C(=O)C1	.	.	3.5%	-13.5%	3.16µM*
CC(C)(COP(=O)(O)OP(=O)(O)OC[C@H]1O[C@@H](n2cnc3c(N)ncnc32)[C@H](O)[C@@H]1OP(=O)(O)O)C(O)C(=O)NCCC(=O)NCCS (some centres undefined)	.	.	-5.7%[19.4 µM]	.	.
O=C(CSc1ncccc1C(=O)Oc1ccccc1Cl)Nc1ccccc1Cl	7.8%	0.2%	-16.2%	-8.2%	1.3%
N#Cc1ccc(CS(=O)(=O)c2ccccc2)cc1	7.5%	.	.	.	.
SMILES	TDP1 inh	Pol beta inh	POLK inh	Pol eta inh	POLI inh
Cc1cn(C)c(CC(=O)Nc2cccc(C#N)c2)c1C(=O)O	3.4%	2.8%	-6.5%[60.1 µM]	-8.6%	19.8%
CCN(CC)c1ccc(NC(=O)c2cccn2-c2nnc(N3CCCCC3)s2)c(C)c1	5.3%	-23.3%	-8.8%	17.5%	?
O=C1c2ccccc2C(=O)c2c([N+](=O)[O-])ccc(O)c21	.	?	-36.3%	31.6µM*	50.1µM*
CSCC[C@H](NC(=O)[C@H](CC(C)C)NC(=O)CNC(=O)[C@H](Cc1ccccc1)NC(=O)[C@H](Cc1ccccc1)NC(=O)[C@H](CCC(N)=O)NC(=O)[C@H](CCC(N)=O)NC(=O)[C@@H]1CCCN1C(=O)[C@H](CCCCN)NC(=O)[C@@H]1CCCN1C(=O)[C@@H](N)CCCN=C(N)N)C(N)=O	7.5%	.	13.6%[60.1 µM]	.	.
COc1ccc(NC(=O)CN2C(=O)COc3ccc(S(=O)(=O)N4CCCCC4)cc32)cc1Cl	2.6%	9.5%	-1.4%	-23.1%	30.3%
CC(=O)OCCNc1cc(SCc2ccco2)c2nonc2c1[N+](=O)[O-]	.	?	79.4µM*	?	17.8µM*
CCOc1ccc(CCNc2ncnc3onc(-c4ccc(F)cc4)c23)cc1OCC	3.8%	-29.0%	-13.3%[60.1 µM]	-14.9%	21.2%
O=C(c1ccco1)N1CCN(C(=O)c2ccc(COc3ccc4c(c3)CCC4)o2)CC1	3.8%	89.1µM*	-4.9%	?	?
O=C(Oc1cc(=O)oc2c1c(=O)n1c3c(cccc23)CC1)c1ccccc1	-1.4%	39.8µM*	-8.1%	-11.6%	?
CCOC(=O)Cc1cc(=O)n2[nH]c(-c3ccccc3)c(-c3ccccc3)c2n1	10.3%	14.1µM*	79.4µM*	79.4µM*	?
CCCCCCCCCCCCCCCC(=O)OCC(O)C1OC(=O)C(O)=C1O (centres undefined)	?	.	14.1µM*	.	.
O=C(COC(=O)c1ccc(Br)o1)Nc1nc2c(F)c(F)c(F)cc2s1	8.6%	11.2µM*	?	56.2µM*	-28.8%
O=S(=O)(NCc1nc2cccnc2n1Cc1ccccc1Cl)c1ccc(F)c(Cl)c1	5.5%	-5.9%	-4.9%[60.1 µM]	-15.2%	18.5%
COc1ccc(C2c3c(oc4ccccc4c3=O)C(=O)N2c2nc(C)c(C)s2)cc1 (centres undefined)	2.1%	3.8%	2.0%	-2.6%	-0.8%
COc1cc(F)c(S(=O)(=O)N2CCN(S(=O)(=O)c3cccs3)CC2)c(F)c1	0.3%	.	.	.	.
Cc1ccc(C)c(NC(=O)C2CCCN(S(=O)(=O)c3cccc4nsnc34)C2)c1 (centres undefined)	-7.0%	9.7%	-9.4%	-21.3%	24.7%
Cc1c(P(=S)(c2ccccc2)c2ccccc2)[n+]2ccccc2n1CC(=O)c1ccccc1	1.0%	.	.	.	.
Nc1nc(-c2ccc(C(=O)O)cc2)cs1	-8.0%	24.8%	-10.6%	-10.1%	86.2%
Cc1[nH]n(-c2ncc(-c3ccccc3)s2)c(=O)c1C(c1ccc(Br)cc1)C(C#N)C#N (centres undefined)	5.8%	44.7µM*	?	22.4µM*	?
CC(C)CC(C(=O)Nc1oc(-c2ccco2)c(-c2ccco2)c1C#N)N1C(=O)c2ccccc2C1=O (centres undefined)	7.7%	31.6µM*	?	20µM*	?
O=c1c(O)c(-c2cc(O)c(O)c(O)c2)oc2cc(O)ccc12	.	.	0.238µM*	.	.
COc1cc(OC)c2c(-c3ccccc3)cc(=O)oc2c1C(CC(=O)N1CCCC1)c1ccc(N(C)C)cc1 (centres undefined)	26.2%	.	-10.4%	.	-7.3%
